Assay outcomes (PubChem)
Shown are actives, neighbours in structure and some others; about 11% of the full set was active somewhere.
PNC assembly inh = perinucleolar compartment assembly inhibition | activity change (PNC), negative = inhibition, % at 10 µM | AID 2417 | PC3M PTB-GFP, PNC prevalence imaging, 16 h; stronger effect = lower value | hit rate 3.1% among 140,000;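 active = readout at or below -70, meaning at least 70% loss of cells showing the perinucleolar compartment, a nuclear body marking cancer cells; inconclusive = readout between -30 and a set limit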;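 note: plate controls were DMSO wells for no effect and camptothecin positive control wells for full effect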
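PC3M cells stably expressing PTB-GFP, 750–1000 cells/well, treated 16 h at 37 °C with compound (23 nl of library stock), in duplicate. After paraformaldehyde fixation and Hoechst stain, imaged at 20x; PNC prevalence scored by image analysis.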
IMPase Li inh = membrane-permeable IMPase blocker, potentiated with lithium; CHO-M1 cells, IP1 TR-FRET (IP-One), carbachol + lithium; hit rate 0.35% among 210,000; Potency, µM (highest dose often 59.4 µM), inactives show top-dose activity, negative = IMPase inhibition, usual class: inhibitors; AID 1457;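 note: IP1 builds up when IMPase is blocked and the TR-FRET signal falls; potency is the fitted concentration of half-maximal effect; plate controls were basal vehicle for no effect and high inhibitor control for full effect; nearly all actives have a fitted effect of over 50% in size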
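Concentration–response in CHO-M1 cells, lithium-potentiated; 30 min at 37C. IP1 detected by competitive TR-FRET after 10 min lysis at RT. Hill-fitted AC50.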
ALDH1A1 block = inhibitors of human aldehyde dehydrogenase 1A1 | hit rate 7.3% among 220,000 | AID 1030 | Potency, µM (highest dose often 75.3 µM), without a hit: top-dose activity, negative = inhibition, usual class: inhibitors | Purified ALDH1A1, NADH fluorescence, propionaldehyde substrate | P00352; active = well fitted inhibition curve with a large enough effect, not every such curve was filed as active; inconclusive = small, poorly fitted or top-dose-only effect, or another doubt; inactive = no such curve, though single readings can be large or run the other way;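 note: potency is the fitted concentration of half-maximal effect; plate controls were no enzyme wells and a reference inhibitor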
ALOX12 inhib = 12-hLO (ALOX12) enzyme inhibition | purified 12-hLO, xylenol orange hydroperoxide absorbance | Potency, µM (top dose mostly 57.1 µM), for the others: at the highest dose activity change, negative = inhibition, most hits filed as inhibitors | hit rate 0.12% among 150,000 | AID 1452; note: potency is the fitted concentration of half-maximal effect; nearly all actives have a fitted effect of over 55% in size
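Xylenol orange chromogenic assay: hydroperoxide from 12hLO oxidises Fe(II), giving red-shifted Fe(III)-XO absorbance. Conditions: 150 nM enzyme, 40 uM arachidonic acid, 25 mM Hepes pH 7.0, 0.01% Triton X-100, 30 min, room temperature.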
HPGD inh = HPGD (human) dehydrogenase inhibition; Potency, µM, for the others: at the highest dose activity change, negative = inhibition, hits mostly inhibitors; AID 894; hit rate 4.3% among 150,000; purified HPGD, NADH fluorescence kinetic, PGE2 substrate; P15428; active = well fitted inhibition curve with a large enough effect, not every such curve was filed as active; inconclusive = small, poorly fitted or top-dose-only effect, or another doubt; inactive = no such curve, though single readings can be large or run the other way; note: potency is the fitted concentration of half-maximal effect
Target sequence (P15428 whole entry, looked up): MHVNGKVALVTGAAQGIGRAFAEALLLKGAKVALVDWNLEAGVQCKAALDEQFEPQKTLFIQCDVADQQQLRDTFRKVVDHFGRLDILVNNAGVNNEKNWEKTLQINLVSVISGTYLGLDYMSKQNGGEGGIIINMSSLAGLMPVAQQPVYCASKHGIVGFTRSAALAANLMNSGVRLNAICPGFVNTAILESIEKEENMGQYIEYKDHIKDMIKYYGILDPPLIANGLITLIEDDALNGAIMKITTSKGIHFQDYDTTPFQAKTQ
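20 nM HPGD preincubated 15 min at room temperature with compound in 50 mM Tris-HCl pH 8, 0.01% Tween 20. Started with 1 mM NAD+ and 30 uM prostaglandin E2; NADH fluorescence (360/450 nm) read 5 times over 30-s intervals, last minus first.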
IMPase cell inh = cell-permeable inhibitors of inositol monophosphatase (IMPase). AID 901. 120,000 tested, under 10 active. inhibition (IP1 accumulation), % at 46.1 µM. CHO-M1 cells, IP1 accumulation, HTRF TR-FRET ratio; active = well fitted curve in the direction sought with a large enough effect in the signal ratio, not every such curve was filed as active; inconclusive = small, poorly fitted or top-dose-only effect, or a change in a side signal; inactive = no such curve, though single readings can be large or run the other way; the % refers to the signal ratio;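 note: cells stimulated with carbachol in lithium chloride buffer; plate controls were DMSO basal wells for no effect and reference inhibitor wells for full effect; higher means more IMPase inhibition seen as more IP1 and lower FRET ratio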
Target sequence (P97697 whole entry, looked up): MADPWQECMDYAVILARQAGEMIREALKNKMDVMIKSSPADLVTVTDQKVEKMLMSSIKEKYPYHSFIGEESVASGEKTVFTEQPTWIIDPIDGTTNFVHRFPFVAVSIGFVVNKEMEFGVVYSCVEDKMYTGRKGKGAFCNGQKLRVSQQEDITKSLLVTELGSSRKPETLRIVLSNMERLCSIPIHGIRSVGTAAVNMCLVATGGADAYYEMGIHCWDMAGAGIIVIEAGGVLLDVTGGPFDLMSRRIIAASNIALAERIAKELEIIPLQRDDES
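Seeded CHO-M1 cells were dosed with compound at up to 46 uM, stimulated with carbachol for 30 min, then lysed in IP-One detection reagents. Higher IP1 lowers the TR-FRET signal.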
Active calls of the source: *; ? = inconclusive; / = no result given; [ ] = dose if it differs, or a comment. Unless noted, calls come from the whole dose curve; as a rule, active = well fitted curve in the direction sought with a large enough effect; inconclusive = small, poorly fitted or top-dose-only effect, or another doubt; inactive = no such curve, though single readings can be large; an effect the other way counts as inactive or inconclusive. Unless noted, % is set by controls: 0 for no effect and ±100 for the full control effect.

SMILES	PNC assembly inh	IMPase Li inh	ALDH1A1 block	ALOX12 inhib	HPGD inh	IMPase cell inh
CCN(Cc1ccccc1)c1ccc(/C=N/N2CCOCC2)cc1	84	13%	2.2µM*	3%	-16%	/
COc1ccc(-c2c3c(=O)n(C)c(=O)n(C)c3c3c(-c4ccccc4)nc4ccccc4n23)cc1	/	/	/	/	/	11
O=C1CC(N2CCOCC2)C(=O)N1c1ccc2c(c1)OCO2 (stereo not drawn)	9	19%[38.3 µM]	?	1%	-9%	-2
NCCSC1CC(=O)N(Cc2ccc(F)cc2)C1=O (stereo not drawn)	/	19%	2.2µM*	/	/	/
Cn1c(SCC(=O)Nc2sc3c(c2C#N)CCC3)nnc1C1COc2ccccc2O1 (stereo not drawn)	-81*	-8%[38.3 µM]	14%	-16%	-7%	4
O=C(NCCC1=CCCCC1)C1CCN(S(=O)(=O)c2ccccc2)CC1	/	7%	?	/	/	/
O=C(N/N=C/c1cccc(F)c1)c1cc(-c2ccco2)nc2ccccc12	?	-5%[38.3 µM]	?	?	?	8
Cc1ccc(NC(=S)/C(=C(\[O-])c2ccc(F)cc2)[n+]2ccccc2)cc1	/	7%	10µM*	/	/	/
Nc1ccc(N2CCCCCC2)cc1	?	66%[38.3 µM]	7.9µM*	-26%	-11%	4
CNc1sc(C(=O)c2cccs2)c(N)c1-c1nc2ccccc2s1	26	-16%[38.3 µM]	1.8µM*	-27%	16µM*	-1
CN(c1ccc(C(=O)N2CCCCC2)cc1)S(=O)(=O)c1ccccc1	22	25%[38.3 µM]	2%	-4%	0.45µM*	11
Cc1ccc(CNC(=O)CCC2CCCN(C(=O)c3ccc4c(c3)OCO4)C2)o1 (stereo not drawn)	/	-7%	16µM*	/	/	/
CC(=O)O[C@@H]1C[C@]2(C)[C@H](C[C@@H](O)[C@H]3[C@@]4(C)CC[C@@H](O)[C@@H](C)[C@@H]4CC[C@@]32C)/C1=C(\CCC=C(C)C)C(=O)O	/	/	/	-4%	/	11
Cc1ccc(NC(=O)c2c(C)nc3sc(C(=O)Nc4ccc(F)cc4)c(N)c3c2-c2ccc(C)o2)c(C)c1	/	/	/	/	/	-2
CC1CC2C3CCC4=CC(=O)C=C[C@@]4(C)[C@]3(F)C(O)C[C@]2(C)[C@]1(O)C(=O)COP(=O)(O)O (stereo partly drawn)	/	2%	2%	1%	-18%	/
CC(C)C(OC(=O)c1cccs1)C(=O)NCc1cccs1 (stereo not drawn)	-22	25µM*	?	-2%	-28%	2
CC(=O)Nc1ccc(C(=O)CCl)cc1	/	20%	0.045µM*	-2%	-12%	/
Cc1ccc(-c2noc(CN(C(=O)Cc3ccccc3)C(C)C)n2)cc1	-81*	41%[38.3 µM]	?	-4%	-3%	11
C=CCOC(=O)NC(CC(=Nc1ccc(OC)cc1)C(=O)OC)c1ccccc1 (stereo not drawn)	/	28%	?	/	-18%	/
CC(C)Nc1nc(Cl)nc(N(C#N)CN2C(=O)c3ccccc3S2(=O)=O)n1	/	/	22µM*	/	/	/
CCOC(=O)N1c2ccccc2Sc2ccccc21	/	11%	14%	/	/	/
CCCCCCN1C2=NCCN2c2ccccc21	-107*	35%[38.3 µM]	11%	4%	5%	-7
C=C1C=C(Br)C2(OCCCO2)[C@H]2OC12 (stereo partly drawn)	/	/	9%[13.5 µM]	/	/	/
N#CC1=C(N)OC2=C(C(=O)CCC2)C1c1ccccc1 (stereo not drawn)	30	0%[38.3 µM]	-13%	-2%	-14%	0
O=c1[nH]c(SCc2n[nH]c(=S)n2-c2ccccc2)nc2sc3c(c12)CCC3	64	25%[38.3 µM]	-8%	-1%	13µM*	-10
SMILES	PNC assembly inh	IMPase Li inh	ALDH1A1 block	ALOX12 inhib	HPGD inh	IMPase cell inh
S=C(Nc1ccccc1Cl)Nc1ccc(Cl)cc1Cl	4	11%[38.3 µM]	?	1%	-25%	-5
O=c1c(-c2cccs2)nc2cncnc2n1Cc1ccc(F)cc1	/	9%	?	/	/	/
CCCCCCCCCCC(=O)NNC(=O)c1c(O)c2ccccc2n(CC)c1=O	/	2%	6%	/	/	/
Cc1ccc(CN(Cc2cc3cc4c(cc3[nH]c2=O)OCCO4)Cc2nnnn2Cc2ccco2)cc1	-4	-9%[38.3 µM]	?	-5%	?	-21
Fc1ccc(C2NC(=S)NC3=C2N2CCC3CC2)cc1 (stereo not drawn)	?	13%[38.3 µM]	14µM*	4%	-5%	2
COc1ccc(CCNC(=O)CSc2ccsc2[N+](=O)[O-])cc1OC	/	11%	-12%	/	/	/
COc1ccc(S(=O)(=O)NN=C2CCCCC2)cc1	1	12%[38.3 µM]	0.63µM*	-6%	-10%	-1
Cn1c(=O)c(=O)n(C)c2cc(S(=O)(=O)N3CCc4ccccc43)ccc21	?	-23%[38.3 µM]	3%	-7%	-6%	7
CSC(=Nc1ccccc1)C1=C(O)COC1=O	16	-6%	25µM*	39%	-2%	?
Cc1ccc(-n2c(=O)c3ccc(C(=O)NCc4ccco4)cc3n(CC(=O)Nc3ccc(C)c(F)c3)c2=O)cc1	/	/	/	/	/	-8
Cc1cccc(NC(=O)c2onc3c2CCCC3)n1	58	7%	22µM*	-1%	-17%	/
CCOc1ccccc1C(=O)N[C@H](C(=O)Nc1cc(S(=O)(=O)N(C)C)ccc1OC)C(C)C	/	6%	10µM*	/	/	/
CCC1=NN2C(=N)/C(=C\c3cccn3-c3ccc(OC)cc3)C(=O)N=C2S1	/	-2%	?	/	/	/
Cc1cc(C)n2nc(SCc3ncc(-c4ccccc4)o3)nc2n1	2	26%[38.3 µM]	?	0%	?	3
O=C(c1ccncc1)N1CCC[C@@]2(CCN(Cc3ccncc3)C2)C1	/	?	22µM*	2%	-13%	/
COC(=O)c1ccc2c(=O)n(Cc3ccco3)c(SCC(=O)Nc3cc(C)on3)nc2c1	/	-12%	8%	/	/	/
C=CCn1c(NC(=O)c2ccc(Br)o2)c(C(=O)OCC)sc1=S	-15	-8%[38.3 µM]	3.5µM*	-13%	16µM*	10
